Screen size: about 5,500 compounds; about 2,000 (36%) were called active. Not shown: some 18% with an inconclusive outcome. No stated cut-off is given here; in the data, active means normalized growth mostly below about 0.91 (no sharp cut-off); inconclusive means no clear call, values can overlap the other calls; inactive means mostly above about 0.92. Some of the results follow.
Assay: chemical genetic growth profiling, strain panel (AID 1159580);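 further: tested at 20 µM; growth read once vehicle control cultures reached saturation at 30 °C; 1 = growth at the plate median or of vehicle wells; lower values mean less growth of the strain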
Conditions: growth OD

Measured: normalized growth

Nc1nc(/C(=C/CC(=O)O)C(=O)N[C@@H]2C(=O)N3C(C(=O)O)=CCS[C@H]23)cs1
inactive: S. cerevisiae deletion strains, locus YJR075W, strain HOC1, hits give low values 1.01 | S. cerevisiae deletion strains, locus YKL009W, strain mrt4, hits give low values 0.986 | S. cerevisiae deletion strains, locus YKL068W, hits give low values 0.997 | S. cerevisiae deletion strains, locus YKL085W, strain MDH1 (second series), hits give low values 0.987 | S. cerevisiae deletion strains, locus YKL085W, strain MDH1, hits give low values 0.987 | S. cerevisiae deletion strains, locus YKL160W, strain elf1, hits give low values 0.993 | S. cerevisiae deletion strains, locus YKL190W, strain CNB1, hits give low values 1.01 | S. cerevisiae deletion strains, locus YKR001C, strain vps1, hits give low values 0.981 | S. cerevisiae deletion strains, locus YKR026C, strain gcn3, hits give low values 1 | S. cerevisiae deletion strains, locus YKR091W, strain srl3, hits give low values 1.01 | S. cerevisiae deletion strains, locus YLL001W, strain dnm1, hits give low values 1.01 | S. cerevisiae deletion strains, locus YLL026W, hits give low values 1.01 | S. cerevisiae deletion strains, locus YLL041C, strain sdh2, hits give low values 1.01 | S. cerevisiae deletion strains, locus YLR027C, strain aat2, hits give low values 1.01 | S. cerevisiae deletion strains, locus YLR039C, strain RIC1, hits give low values 1.03 | S. cerevisiae deletion strains, locus YLR058C, strain SHM2, hits give low values 0.996 | S. cerevisiae deletion strains, locus YLR102C, strain apc9, hits give low values 0.996 | S. cerevisiae deletion strains, locus YLR113W, strain HOG1, hits give low values 0.998 | S. cerevisiae deletion strains, locus YLR221C, strain rsa3, hits give low values 1.01 | S. cerevisiae deletion strains, locus YLR258W, strain gsy2, hits give low values 0.999 | S. cerevisiae deletion strains, locus YLR262C, strain YPT6 (second series), hits give low values 1.03 | S. cerevisiae deletion strains, locus YLR262C, strain YPT6, hits give low values 1.02 | S. cerevisiae deletion strains, locus YLR268W, strain sec22, hits give low values 0.987 | S. cerevisiae deletion strains, locus YLR320W, strain mms22, hits give low values 1.01 | S. cerevisiae deletion strains, locus YLR330W, strain CHS5, hits give low values 0.99 | S. cerevisiae deletion strains, locus YLR342W, strain FKS1 (second series), hits give low values 1 | S. cerevisiae deletion strains, locus YLR342W, strain FKS1, hits give low values 1.01 | S. cerevisiae deletion strains, locus YLR357W, strain rsc2, hits give low values 1.01 | S. cerevisiae deletion strains, locus YLR370C, strain arc18, hits give low values 1 | S. cerevisiae deletion strains, locus YLR371W, strain rom2, hits give low values 0.995 | S. cerevisiae deletion strains, locus YLR384C, strain iki3, hits give low values 0.997 | S. cerevisiae deletion strains, locus YLR418C, strain cdc73, hits give low values 1 | S. cerevisiae deletion strains, locus YML016C, strain PPZ1, hits give low values 0.984 | S. cerevisiae deletion strains, locus YML032C, strain rad52, hits give low values 0.997 | S. cerevisiae deletion strains, locus YML120C, strain ndi1, hits give low values 1 | S. cerevisiae deletion strains, locus YML124C, strain tub3, hits give low values 0.982 | S. cerevisiae deletion strains, locus YMR058W, strain fet3, hits give low values 0.998 | S. cerevisiae deletion strains, locus YMR078C, strain ctf18, hits give low values 0.991 | S. cerevisiae deletion strains, locus YMR125W, strain sto1, hits give low values 1.01 | S. cerevisiae deletion strains, locus YMR129W, hits give low values 1.01 | S. cerevisiae deletion strains, locus YMR205C, strain PFK2, hits give low values 1.01 | S. cerevisiae deletion strains, locus YMR223W, strain ubp8, hits give low values 1 | S. cerevisiae deletion strains, locus YMR231W, strain pep5, hits give low values 1.01 | S. cerevisiae deletion strains, locus YMR263W, strain SAP30, hits give low values 1.01 | S. cerevisiae deletion strains, locus YMR307W, strain GAS1, hits give low values 0.996 | S. cerevisiae deletion strains, locus YNL067W, strain RPL9B, hits give low values 1.03 | S. cerevisiae deletion strains, locus YNL071W, strain lat1, hits give low values 1 | S. cerevisiae deletion strains, locus YNL128W, strain TEP1, hits give low values 1.01 | S. cerevisiae deletion strains, locus YNL153C, strain GIM3, hits give low values 0.995 | S. cerevisiae deletion strains, locus YNL183C, strain NPR1, hits give low values 0.961 | S. cerevisiae deletion strains, locus YNL209W, strain ssb2, hits give low values 0.994 | S. cerevisiae deletion strains, locus YNL233W, strain BNI4, hits give low values 0.993 | S. cerevisiae deletion strains, locus YNL248C, strain rpa49, hits give low values 1.01 | S. cerevisiae deletion strains, locus YNL250W, strain rad50, hits give low values 0.987 | S. cerevisiae deletion strains, locus YNL271C, strain bni1, hits give low values 0.987 | S. cerevisiae deletion strains, locus YNL298W, strain CLA4, hits give low values 0.984 | S. cerevisiae deletion strains, locus YNL307C, strain MCK1, hits give low values 0.998 | S. cerevisiae deletion strains, locus YNL322C, strain KRE1 (second series), hits give low values 1.01 | S. cerevisiae deletion strains, locus YNL322C, strain KRE1, hits give low values 0.994 | S. cerevisiae deletion strains, locus YNR049C, strain mso1, hits give low values 1 | S. cerevisiae deletion strains, locus YNR052C, strain pop2, hits give low values 0.983 | S. cerevisiae deletion strains, locus YOL006C, strain TOP1, hits give low values 1.02 | S. cerevisiae deletion strains, locus YOL012C, strain htz1 2.11 | S. cerevisiae deletion strains, locus YOL147C, strain pex11, hits give low values 0.997 | S. cerevisiae deletion strains, locus YOR001W, strain rrp6, hits give low values 1.01 | S. cerevisiae deletion strains, locus YOR061W, strain CKA2, hits give low values 0.984 | S. cerevisiae deletion strains, locus YOR069W, strain VPS5, hits give low values 0.993 | S. cerevisiae deletion strains, locus YOR070C, strain gyp1, hits give low values 1 | S. cerevisiae deletion strains, locus YOR080W, strain dia2, hits give low values 1.01 | S. cerevisiae deletion strains, locus YOR083W, strain WHI5, hits give low values 1.01 | S. cerevisiae deletion strains, locus YOR106W, strain vam3, hits give low values 1.02 | S. cerevisiae deletion strains, locus YOR136W, strain idh2, hits give low values 0.983 | S. cerevisiae deletion strains, locus YOR144C, strain elg1, hits give low values 0.988 | S. cerevisiae deletion strains, locus YOR184W, strain ser1, hits give low values 0.999 | S. cerevisiae deletion strains, locus YOR231W, strain MKK1, hits give low values 0.986 | S. cerevisiae deletion strains, locus YOR265W, strain rbl2, hits give low values 1.01 | S. cerevisiae deletion strains, locus YOR270C, strain vph1, hits give low values 1.06 | S. cerevisiae deletion strains, locus YOR290C, strain snf2, hits give low values 0.995 | S. cerevisiae deletion strains, locus YOR316C, strain cot1, hits give low values 0.992 | S. cerevisiae deletion strains, locus YPL051W, strain arl3, hits give low values 1 | S. cerevisiae deletion strains, locus YPL055C, strain LGE1, hits give low values 1.01 | S. cerevisiae deletion strains, locus YPL078C, strain atp4, hits give low values 1 | S. cerevisiae deletion strains, locus YPL106C, strain sse1, hits give low values 1.01 | S. cerevisiae deletion strains, locus YPL240C, strain hsp82, hits give low values 1.01 | S. cerevisiae deletion strains, locus YPL241C, strain CIN2, hits give low values 0.993 | S. cerevisiae deletion strains, locus YPL256C, strain CLN2, hits give low values 0.961 | S. cerevisiae deletion strains, locus YPR119W, strain clb2, hits give low values 0.997 | S. cerevisiae deletion strains, locus YPR141C, strain kar3, hits give low values 0.99 | S. cerevisiae deletion strains, locus YPR163C, strain tif3, hits give low values 0.982 | S. cerevisiae deletion strains, locus YPR167C, strain met16, hits give low values 0.991 | S. cerevisiae deletion strains, strain wtn01, hits give low values 0.985 | S. cerevisiae strains, strain wild type, hits give low values 1.01
